Activity calls are given as the source filed them. Calls follow the shape of the dose curve; as a rule, active = well fitted activation curve with a large enough effect; inconclusive = small, poorly fitted or top-dose-only effect; inactive = no such curve, though single readings can be large or run the other way.
target: Parathyroid hormone/parathyroid hormone-related peptide receptor (Homo sapiens) (UniProt Q03431); assay: qHTS for PTHR1 Agonists: Optimization Screen against the NCGC LOPAC library (AID 1347079); conditions: HEK293 GP2 PTHR1 GloSensor cAMP luminescence, 1 h; series mostly up to 57.1 µM
Procedure, shortened: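 Signal increase flags agonism. GP2 cells, derived from HEK-293, express human PTHR1 and a GloSensor cAMP construct.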

Sequence of Parathyroid hormone/parathyroid hormone-related peptide receptor (Homo sapiens) (Q03431 whole entry, looked up): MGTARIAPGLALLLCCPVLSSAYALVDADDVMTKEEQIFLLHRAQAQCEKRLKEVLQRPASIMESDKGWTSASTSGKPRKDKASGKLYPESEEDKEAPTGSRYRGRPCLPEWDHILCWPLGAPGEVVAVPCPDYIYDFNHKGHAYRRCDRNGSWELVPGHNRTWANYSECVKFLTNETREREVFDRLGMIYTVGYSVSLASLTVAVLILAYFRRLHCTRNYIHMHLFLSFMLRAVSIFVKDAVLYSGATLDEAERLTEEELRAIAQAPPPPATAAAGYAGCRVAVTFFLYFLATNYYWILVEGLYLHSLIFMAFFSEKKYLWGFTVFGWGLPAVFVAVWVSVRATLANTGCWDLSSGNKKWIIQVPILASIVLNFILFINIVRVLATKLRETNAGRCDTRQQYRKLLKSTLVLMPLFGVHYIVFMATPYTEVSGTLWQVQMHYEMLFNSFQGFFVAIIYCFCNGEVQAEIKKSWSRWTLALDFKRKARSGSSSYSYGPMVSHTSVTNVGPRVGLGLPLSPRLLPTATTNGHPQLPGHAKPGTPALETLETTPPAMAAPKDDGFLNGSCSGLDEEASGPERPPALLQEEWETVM

Row | SMILES | outcome
1 | Cc1ccc(/C(=C\CN2CCCC2)c2ccccn2)cc1 | inactive
2 | C[N+](C)(C)CCCCCCCCCC[N+](C)(C)C | inactive
3 | CC[N+](C)(C)c1cccc(O)c1 | inactive
4 | CC(N=C(NC#N)Nc1ccncc1)C(C)(C)C (stereo not drawn) | inactive
5 | O=C(CCNNC(=O)c1ccncc1)NCc1ccccc1 | inactive
6 | CCCN(CCC)CCc1cccc2c1CC(=O)N2 | inactive
7 | CCCCNc1c(C(=O)OCC)c(C)nc2c1cnn2CC | inactive
8 | COCC(=O)O[C@]1(CCN(C)CCCc2nc3ccccc3[nH]2)CCc2cc(F)ccc2[C@@H]1C(C)C | inactive
9 | Nc1ncn([C@@H]2O[C@H](CO)[C@@H](O)[C@H]2O)c(=O)n1 | inactive
10 | CCN(CC)CC(=O)Nc1c(C)cccc1C | inactive
11 | CCN(CC)CCCN(c1ccccc1)C1Cc2ccccc2C1 | inactive
12 | CN=C(NC#N)NCCSCc1nc[nH]c1C | inactive
13 | COc1ccc(CCN(C)CCCC(C#N)(c2cc(OC)c(OC)c(OC)c2)C(C)C)cc1OC (stereo not drawn) | inactive
14 | O=c1[nH]c(=O)n([C@H]2C[C@H](O)[C@@H](CO)O2)cc1Br | inactive
15 | c1ccc2c(c1)CCCC2C1=NCCN1 (stereo not drawn) | inactive
16 | C[C@]12CCC(=O)C=C1CC[C@@H]1[C@@H]2CC[C@@]2(C)[C@H]1CC[C@]2(O)C(=O)CO | inactive
17 | C[C@]12CC[C@@H]3c4ccc(O)cc4C[C@@H](CCCCCCCCCS(=O)CCCC(F)(F)C(F)(F)F)[C@H]3[C@@H]1CC[C@@H]2O (stereo partly drawn) | inactive

Row | SMILES | outcome
18 | CCCCCCCC/C=C\CCCCCCCC(=O)NCc1ccc(O)c(OC)c1 | inactive
19 | CC(C)[N+](C)(CCOC(=O)C1c2ccccc2Oc2ccccc21)C(C)C | inactive
20 | CN(C)CCCN1c2ccccc2Sc2ccccc21 | inactive
21 | NC1=NCC2c3ccccc3Cc3ccccc3N12 (stereo not drawn) | inactive
22 | Cc1nc2c([nH]1)c(=O)n(C)c(=O)n2Cc1ccco1 | inactive
23 | O=C(O)CCCCCCCC(=O)O | inactive
24 | OCCN1CCN(CCCN2c3ccccc3C=Cc3ccccc32)CC1 | inactive
25 | CN(C)[C@@H]1C(=O)C(C(N)=O)=C(O)[C@@]2(O)C(=O)C3=C(O)c4c(O)ccc(Cl)c4[C@@H](O)[C@H]3C[C@@H]12 | inactive
26 | NC(N)=NC(=O)Cc1c(Cl)cccc1Cl | inactive
27 | C[n+]1cc2c3c(ccc2c2ccc4cc5c(cc4c21)OCO5)OCO3 | inactive
28 | CN(C)CC[C@@H](c1ccc(Br)cc1)c1ccccn1 | inactive
29 | CC(=O)Nc1nnc(S(N)(=O)=O)s1 | inactive
30 | Fc1ccc(C(c2ccc(F)cc2)N2CCN(C/C=C/c3ccccc3)CC2)cc1 | inactive
31 | CC(=O)OCC1=C(C(=O)O)N2C(=O)[C@@H](NC(=O)Cc3cccs3)[C@H]2SC1 | inactive
32 | Cc1ccc(S(=O)(=O)NC(=O)NN2CCCCCC2)cc1 | inactive
33 | NC/C=C/C(=O)O | inactive

— PubChem BioAssay (NCATS)
